Bioassay records from PubChem BioAssay.
VP16 counter: VP16 counterscreen qHTS for inhibitors of ROR gamma transcriptional activity; 310,000 compounds, 3.5% hits; Drosophila S2 Gal4-VP16 UAS-luciferase, luminescence, 20 h; Potency, µM (highest dose often 53.6 µM), inactives show at the highest dose activity, negative = inhibition, actives largely listed as inhibitors;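 note: Gal4-VP16 expression switched on by copper sulfate through the metallothionein promoter; potency is the fitted concentration of half-maximal effect; % is set by controls: 0 for no effect and ±100 for the full control effect; nearly all actives have a fitted effect of over 50% in size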
Six1-Eya2 inh: qHTS Assay for Inhibitors of the Six1/Eya2 Interaction; Homeobox protein SIX1 (Homo sapiens) + Protein phosphatase EYA2 (Homo sapiens), …; AlphaScreen GST-Six1/His-Eya2 binding, biochemical; stronger effect = lower value; activity change, % (test concentration not listed); 360,000 compounds, 0.56% hits; in the data active = activity change below about -65%; inconclusive = mostly about -30% to -63%; note: % is set by controls: 0 for no effect and ±100 for the full control effect
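AlphaScreen luminescence read after one hour at 37 °C in darkness. Pin-transferred compounds met GST-Six1 and His-Eya2 protein (5X stock 250 nM/500 nM) plus glutathione donor and Ni-chelate acceptor beads (5X, 50 ug/mL).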
CBFb RUNX1 block: qHTS Assay for Compounds Blocking the Interaction Between CBF-beta and RUNX1 for the Treatment of Acute Myeloid Leukemia | Runt-related transcription factor 1 (Homo sapiens) + Core-binding factor subunit beta … | AlphaScreen CBFb-His/RUNX1-biotin binding, biochemical | Potency, µM (titrated, usually from 59.8 µM), inactives show at the top dose activity, negative = inhibition, usual class: inhibitors | 230,000 tested, under 10 active; note: % of control where 0% means no effect
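CBFb-His/RUNX1-biotin, 30 nM each, preincubated 20 min RT; compound 15 min RT; Ni + streptavidin beads 50 ng each, 90 min RT; AlphaScreen read.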
MBNL1-CUG inh: qHTS Assay for Inhibitors of MBNL1-poly(CUG) RNA binding; Potency, µM (titrated, usually from 57.5 µM), inactives show at the top dose activity change, negative = inhibition, hits mostly inhibitors; Muscleblind-like protein 1 (Homo sapiens), Q9NR56; 280,000 compounds, 0.036% hits; TR-FRET MBNL1-His/biotin-(CUG)12 binding, 665/545 ratio; AID 2675, 2010; active = well fitted inhibition curve with a large enough effect in the signal ratio, with a control signal flat, not every such curve was filed as active; inconclusive = small, poorly fitted or top-dose-only effect, or effect the other way, or a change in a side signal; inactive = no such curve, though single readings can be large or run the other way; the % refers to the signal ratio; note: potency is the fitted concentration of half-maximal effect; % is set by controls: 0 for no effect and ±100 for the full control effect
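Inhibition of protein-RNA binding appears as loss of TR-FRET between terbium anti-His antibody on MBNL1-His and streptavidin-XL665 on biotin-(CUG)12. Activity is normalized to buffer-only and uninhibited-complex controls.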
CtBP-E1A blk: qHTS Assay for Inhibitors of the CtBP/E1A Interaction; CtBP / adenovirus E1A interaction (AlphaScreen); AlphaScreen GST-E1A/His-CtBP binding, 1536-well; stronger effect = lower value; activity change, % (no concentration beside the values); 340,000 compounds, 0.49% hits; AID 651724, 2012; in the data active = activity change below about -65%; inconclusive = mostly about -30% to -63%; note: % is set by controls: 0 for no effect and ±100 for the full control effect
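GST-E1A and His-tagged CtBP (125 nM each as 5X stock) were preincubated with pin-transferred compound for 2 h at 37 °C in the dark, then glutathione donor and nickel acceptor beads were added for 1 h before AlphaScreen reading.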
RORgamma inh: qHTS for inhibitors of ROR gamma transcriptional activity; Drosophila S2 Gal4-RORgamma UAS-luciferase reporter, 20 h; Potency, µM (titrated, usually from 53.6 µM), for the others: at the highest dose activity change, negative = inhibition, most hits filed as inhibitors; 310,000 compounds, 5.4% hits; AID 2551, 2010; note: potency is the fitted concentration of half-maximal effect; % is set by controls: 0 for no effect and ±100 for the full control effect; nearly all actives have a fitted effect of over 60% in size
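Using a luciferase readout, inhibitors were identified by reduced reporter activity in Drosophila cells coexpressing a copper-inducible Gal4–ROR gamma fusion and UAS-driven Photinus luciferase, incubated 20 hr after 700 uM copper sulfate.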
Active calls of the source: *; [ ] = remark or other dose. A selection: hits, their analogues and other compounds. The true share with any hit is near 5.5%. Unless noted, calls come from the whole dose curve; as a rule, active = well fitted curve in the direction sought with a large enough effect; inconclusive = small, poorly fitted or top-dose-only effect, or another doubt; inactive = no such curve, though single readings can be large; an effect the other way counts as inactive or inconclusive.

How did Cc1nnc(SCC(=O)NC2CC2)n1-c1ccccc1 do in these assays?
VP16 counter: 0%; Six1-Eya2 inh: 3; MBNL1-CUG inh: 0%; CtBP-E1A blk: -1; RORgamma inh: -17%

Results for COC(=O)c1ccccc1-c1ccc(/C=N/NC(N)=O)o1 ?
VP16 counter: 5%; Six1-Eya2 inh: 2; CBFb RUNX1 block: 6%; MBNL1-CUG inh: inconclusive; CtBP-E1A blk: 6; RORgamma inh: -4%

How did O=C(NNC(=O)C(c1ccccc1)c1ccccc1)c1ccccn1 do in these assays?
VP16 counter: inconclusive; Six1-Eya2 inh: inconclusive; CBFb RUNX1 block: inconclusive; MBNL1-CUG inh: 38%; CtBP-E1A blk: inconclusive; RORgamma inh: 5.6µM*

Results for Cc1cc(-n2c(C)cc(C(=O)CSc3ncnc4ccccc34)c2C)no1 ?
VP16 counter: 5µM*; Six1-Eya2 inh: -18; CBFb RUNX1 block: -6%; MBNL1-CUG inh: 24%; CtBP-E1A blk: -11; RORgamma inh: inconclusive

What do the screens show for `c1ccc2nc3c(nc2c1)[nH]c1ccccc13`?
VP16 counter: -8%; Six1-Eya2 inh: -3; CBFb RUNX1 block: -4%; MBNL1-CUG inh: inconclusive; CtBP-E1A blk: -18; RORgamma inh: inconclusive

Results for CC(C)[C@@H](CO)NC(=O)c1ccc2c3n(nc2c1)-c1ccccc1CO3 ?
VP16 counter: inconclusive; Six1-Eya2 inh: 0; CBFb RUNX1 block: -6%; MBNL1-CUG inh: inconclusive; CtBP-E1A blk: 0; RORgamma inh: inconclusive

How did O=C(/C(=N/N=C/c1ccc(O)c(O)c1O)c1ccccc1)c1ccccc1 do in these assays?
VP16 counter: 10µM*; Six1-Eya2 inh: -25; CBFb RUNX1 block: -3%; MBNL1-CUG inh: -20%; CtBP-E1A blk: -10; RORgamma inh: inconclusive

What do the screens show for `C/C(=N\Nc1nccnc1Cl)c1c(F)c(F)c(F)c(F)c1F`?
VP16 counter: inconclusive; Six1-Eya2 inh: -3; CBFb RUNX1 block: -10%; MBNL1-CUG inh: 8%[11.5 µM]; CtBP-E1A blk: 3; RORgamma inh: 8.9µM*

What do the screens show for `Cc1noc(C)c1COc1ccccc1C(=O)NCCc1ccc(S(N)(=O)=O)cc1`?
VP16 counter: 8%; Six1-Eya2 inh: -1; MBNL1-CUG inh: 4%; CtBP-E1A blk: -2; RORgamma inh: 1%

What do the screens show for `CC(=O)Oc1c(-c2ccc(Br)o2)oc2ccccc2c1=O`?
VP16 counter: 7.1µM*; Six1-Eya2 inh: -5; MBNL1-CUG inh: inconclusive; CtBP-E1A blk: -3; RORgamma inh: 7.1µM*

What do the screens show for `COc1ccc(CCNc2cc(N3CCN(C(=O)c4ccccc4F)CC3)ccc2[N+](=O)[O-])cc1OC`?
VP16 counter: 10µM*; Six1-Eya2 inh: 4; CBFb RUNX1 block: -14%; MBNL1-CUG inh: inconclusive; CtBP-E1A blk: -1; RORgamma inh: 42%

How did Cc1ccc(S(=O)(=O)Nc2ccc(OCC(=O)N3CCOCC3)cc2)c(C)c1NS(C)(=O)=O do in these assays?
VP16 counter: 0%; Six1-Eya2 inh: 8; MBNL1-CUG inh: -4%; CtBP-E1A blk: 7; RORgamma inh: -3%

What do the screens show for `Cc1ccnc(NCc2cccc3ccccc23)c1`?
VP16 counter: inconclusive; Six1-Eya2 inh: -4; MBNL1-CUG inh: 0%; CtBP-E1A blk: -3; RORgamma inh: 16µM*

What do the screens show for `CSCCC(NS(=O)(=O)c1ccc(Cl)cc1)C(=O)OCC(=O)c1c(C)[nH]c2ccccc12` (centres undefined)?
VP16 counter: 16µM*; Six1-Eya2 inh: -2; CBFb RUNX1 block: -5%; MBNL1-CUG inh: -31%; CtBP-E1A blk: 1; RORgamma inh: inconclusive

How did O=C(O)C(Cc1c[nH]c2ccccc12)NS(=O)(=O)c1ccc(Cl)c(C(F)(F)F)c1 (centres undefined) do in these assays?
VP16 counter: -9%; Six1-Eya2 inh: -2; MBNL1-CUG inh: 0%; CtBP-E1A blk: -4; RORgamma inh: inconclusive

How did O=C(Nc1ccc(Cl)cc1)[C@@H]1[C@@H]2C(=O)N(c3ccc(Cl)cc3)C(=O)[C@@H]2[C@H]2C=CC=NN21 do in these assays?
VP16 counter: -6%; Six1-Eya2 inh: -21; CBFb RUNX1 block: -10%; MBNL1-CUG inh: 20%; CtBP-E1A blk: -8; RORgamma inh: -23%

Results for CS(=O)(=O)c1ccc2nc(NC(=O)c3cccs3)sc2c1 ?
VP16 counter: 8.9µM*; Six1-Eya2 inh: 0; CBFb RUNX1 block: 10%; MBNL1-CUG inh: -3%; CtBP-E1A blk: 7; RORgamma inh: 14µM*

Results for CCCOc1ccc(CNC(=S)N/N=C/c2ccc([N+](=O)[O-])cc2)cc1 ?
VP16 counter: 1.6µM*; Six1-Eya2 inh: -3; CBFb RUNX1 block: -9%; MBNL1-CUG inh: 9%; CtBP-E1A blk: -15; RORgamma inh: 1.3µM*

How did Cc1ccnc(NC(=O)c2ccc(OCC3CCCO3)cc2)c1 (centres undefined) do in these assays?
Six1-Eya2 inh: 4; CtBP-E1A blk: 2

What do the screens show for `Cc1ccc(C)c(NC(=O)CSc2n[nH]c(-c3ccccn3)n2)c1`?
VP16 counter: inconclusive; Six1-Eya2 inh: -77*; MBNL1-CUG inh: 0%; CtBP-E1A blk: -92*; RORgamma inh: 6.3µM*

How did O=C(Cc1cccs1)N1CCN(c2nc(-c3ccc(Cl)cc3)cs2)CC1 do in these assays?
VP16 counter: inconclusive; Six1-Eya2 inh: -15; CBFb RUNX1 block: 6%; MBNL1-CUG inh: 11%; CtBP-E1A blk: -13; RORgamma inh: 13µM*

Results for COC(=O)c1cccc(NS(=O)(=O)c2cccs2)c1C ?
VP16 counter: 29%; Six1-Eya2 inh: -1; CBFb RUNX1 block: 7%; MBNL1-CUG inh: -9%; CtBP-E1A blk: -8; RORgamma inh: 38%

What do the screens show for `Cc1cc(C)c(NC(=O)COC(=O)C2CCCCC2)c(C)c1`?
Six1-Eya2 inh: 8; CtBP-E1A blk: -12

Results for COC(=O)c1c(-c2ccccc2)c[nH]c1C ?
VP16 counter: 22%; Six1-Eya2 inh: 21; CBFb RUNX1 block: -4%; MBNL1-CUG inh: -4%; CtBP-E1A blk: 49; RORgamma inh: inconclusive

What do the screens show for `Cc1[nH]c2ccccc2c(=O)c1C(=O)/C=C/c1ccccc1`?
VP16 counter: 5.6µM*; Six1-Eya2 inh: -1; CBFb RUNX1 block: 9%; MBNL1-CUG inh: -12%; CtBP-E1A blk: -4; RORgamma inh: 5.6µM*

What do the screens show for `C=CCn1c(-c2cccn(Cc3ccc(Cl)cc3)c2=O)n[nH]c1=S`?
VP16 counter: inconclusive; Six1-Eya2 inh: 4; CBFb RUNX1 block: 2%; MBNL1-CUG inh: 15%; CtBP-E1A blk: -1; RORgamma inh: 6.3µM*

Results for Cc1cccc(NC(=S)NC2CC3CCCC(C2)N3Cc2ccccc2)c1C (centres undefined) ?
VP16 counter: inconclusive; Six1-Eya2 inh: -7; CBFb RUNX1 block: -7%; MBNL1-CUG inh: 4%; RORgamma inh: 14µM*
